# Test results taken from publication PMC7862700, “An all-to-all approach to the identification of sequence-specific readers for epigenetic DNA modifications on cytosine”.
# Tests used:
# Test in all cases: DAPPL (digital affinity profiling via proximity ligation, sequencing); 10 mM Tris-HCl pH 7.5, 50 mM NaCl, 1 mM DTT, 4% glycerol, room temperature, 30 min; GST-TFs on glutathione beads, 16-mer random dsDNA library, 0.1% formaldehyde crosslink after washing; high values mean tight binding
# FEV = molecular target: T1, FEV (Homo sapiens, UniProt Q99581 1-238); conditions: protein: recombinant; tags: N-terminal GST; dsDNA, one strand shown
# T1 sequence: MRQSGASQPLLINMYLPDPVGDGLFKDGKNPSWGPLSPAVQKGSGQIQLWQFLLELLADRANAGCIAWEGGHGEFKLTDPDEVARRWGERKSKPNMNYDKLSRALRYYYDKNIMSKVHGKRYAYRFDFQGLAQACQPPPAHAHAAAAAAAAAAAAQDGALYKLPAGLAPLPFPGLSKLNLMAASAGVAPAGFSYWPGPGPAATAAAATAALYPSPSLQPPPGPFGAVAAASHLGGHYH
# In short: (§1)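 Pools of DNA-barcoded human transcription factors, expressed in yeast as GST fusions on glutathione beads and combined with a tag-only sample, were incubated with 200 nmole of a 16-mer random double-stranded DNA library. Incubation took 30 min at room temperature in Tris/NaCl/DTT/glycerol buffer and was followed by washing, 0.1% formaldehyde crosslinking, proximity ligation (BsaI/T4 ligase, 1 h, 37 °C), PCR amplification and sequencing on an Illumina NextSeq500. Binding signal is the ratio of a hexamer's read frequency for a factor to its frequency for the tag-only sample.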
# ETV5 = ETV5 (Homo sapiens, UniProt P41161 1-510); conditions: protein: recombinant; tags: N-terminal GST; dsDNA, one strand shown
# Chain of ETV5 (P41161 whole entry): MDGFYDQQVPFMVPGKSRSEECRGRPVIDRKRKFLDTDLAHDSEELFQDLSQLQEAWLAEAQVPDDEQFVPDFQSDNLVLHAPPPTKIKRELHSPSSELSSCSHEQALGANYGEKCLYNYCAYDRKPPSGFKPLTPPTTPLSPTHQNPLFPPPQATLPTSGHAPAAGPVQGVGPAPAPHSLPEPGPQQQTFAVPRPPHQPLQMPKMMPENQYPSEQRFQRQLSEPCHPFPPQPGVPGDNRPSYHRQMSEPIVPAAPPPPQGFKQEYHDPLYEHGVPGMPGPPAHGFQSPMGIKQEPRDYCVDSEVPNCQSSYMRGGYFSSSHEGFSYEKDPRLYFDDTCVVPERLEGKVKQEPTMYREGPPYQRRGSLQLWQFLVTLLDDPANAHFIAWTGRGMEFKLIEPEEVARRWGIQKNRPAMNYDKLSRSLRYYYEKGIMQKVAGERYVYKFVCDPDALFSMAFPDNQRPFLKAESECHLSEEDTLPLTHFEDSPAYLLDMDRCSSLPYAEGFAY
# In short: as §1
# HSF1 = HSF1 (Homo sapiens, UniProt Q00613 1-529); conditions: protein: recombinant; tags: N-terminal GST; chain copies: 3; dsDNA, one strand shown
# Chain of HSF1 (Q00613 whole entry): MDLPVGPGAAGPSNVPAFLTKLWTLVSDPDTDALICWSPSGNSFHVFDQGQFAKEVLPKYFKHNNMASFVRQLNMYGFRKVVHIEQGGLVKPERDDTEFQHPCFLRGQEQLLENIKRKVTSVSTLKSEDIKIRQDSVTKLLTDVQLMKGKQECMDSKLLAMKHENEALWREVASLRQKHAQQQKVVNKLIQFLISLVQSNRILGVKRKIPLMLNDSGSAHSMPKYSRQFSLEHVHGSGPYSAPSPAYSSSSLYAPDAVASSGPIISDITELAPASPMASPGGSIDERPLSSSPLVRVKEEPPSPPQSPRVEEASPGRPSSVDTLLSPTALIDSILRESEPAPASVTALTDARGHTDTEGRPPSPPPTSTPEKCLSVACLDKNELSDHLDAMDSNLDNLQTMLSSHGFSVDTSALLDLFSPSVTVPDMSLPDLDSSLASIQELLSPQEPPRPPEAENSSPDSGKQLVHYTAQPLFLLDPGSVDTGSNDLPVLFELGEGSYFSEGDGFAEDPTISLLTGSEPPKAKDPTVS
# In short: as §1
# SPIC = molecular target: T2, SPIC (Homo sapiens, UniProt Q8N5J4 1-248); conditions: protein: recombinant; tags: N-terminal GST; dsDNA, one strand shown
# T2 sequence: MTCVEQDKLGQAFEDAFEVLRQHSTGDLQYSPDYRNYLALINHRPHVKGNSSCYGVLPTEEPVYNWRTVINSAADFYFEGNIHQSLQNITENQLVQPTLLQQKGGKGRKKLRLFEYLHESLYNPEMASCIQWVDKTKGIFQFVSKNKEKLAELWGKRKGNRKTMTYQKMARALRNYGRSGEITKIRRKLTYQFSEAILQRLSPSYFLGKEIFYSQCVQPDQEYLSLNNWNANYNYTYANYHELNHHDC
# In short: as §1
# ELF4 = ELF4 (Homo sapiens, UniProt Q99607 1-663); conditions: protein: recombinant; tags: N-terminal GST; dsDNA, one strand shown
# Chain of ELF4 (Q99607 whole entry): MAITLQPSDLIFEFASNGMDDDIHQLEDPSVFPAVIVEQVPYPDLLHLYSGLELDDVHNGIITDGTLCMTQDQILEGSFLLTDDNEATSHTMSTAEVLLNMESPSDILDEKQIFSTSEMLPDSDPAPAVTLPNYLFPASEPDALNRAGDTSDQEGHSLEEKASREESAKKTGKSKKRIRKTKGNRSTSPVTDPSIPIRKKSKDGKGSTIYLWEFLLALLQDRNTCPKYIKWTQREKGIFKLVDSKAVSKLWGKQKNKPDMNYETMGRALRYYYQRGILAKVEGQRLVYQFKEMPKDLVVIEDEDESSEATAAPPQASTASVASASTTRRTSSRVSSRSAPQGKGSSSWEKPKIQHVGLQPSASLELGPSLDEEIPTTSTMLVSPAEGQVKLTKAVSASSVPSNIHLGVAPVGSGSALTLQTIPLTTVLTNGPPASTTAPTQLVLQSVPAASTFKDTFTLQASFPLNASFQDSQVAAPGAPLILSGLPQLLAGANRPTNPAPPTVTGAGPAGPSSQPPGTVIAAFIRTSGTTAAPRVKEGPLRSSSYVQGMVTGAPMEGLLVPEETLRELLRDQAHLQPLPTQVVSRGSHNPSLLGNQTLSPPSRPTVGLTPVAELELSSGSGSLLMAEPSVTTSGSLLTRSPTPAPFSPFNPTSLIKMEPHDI
# In short: as §1
# ELK4 = molecular target: T3, ELK4 (Homo sapiens, UniProt P28324-2 1-405); conditions: protein: recombinant; tags: N-terminal GST; dsDNA, one strand shown
# T3 sequence: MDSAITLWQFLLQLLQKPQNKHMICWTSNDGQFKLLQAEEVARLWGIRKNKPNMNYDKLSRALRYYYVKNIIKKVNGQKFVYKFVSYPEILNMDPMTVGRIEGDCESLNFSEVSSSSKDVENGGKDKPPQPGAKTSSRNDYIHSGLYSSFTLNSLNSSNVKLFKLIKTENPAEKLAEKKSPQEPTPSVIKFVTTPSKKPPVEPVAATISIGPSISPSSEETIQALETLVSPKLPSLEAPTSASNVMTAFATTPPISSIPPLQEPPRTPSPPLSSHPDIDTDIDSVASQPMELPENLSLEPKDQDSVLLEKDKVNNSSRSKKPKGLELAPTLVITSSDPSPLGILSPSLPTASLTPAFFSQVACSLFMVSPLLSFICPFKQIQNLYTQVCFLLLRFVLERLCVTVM
# In short: as §1
# ETV2 = molecular target: T4, ETV2 (Homo sapiens, UniProt O00321 1-342); conditions: protein: recombinant; tags: N-terminal GST; dsDNA, one strand shown
# T4 sequence: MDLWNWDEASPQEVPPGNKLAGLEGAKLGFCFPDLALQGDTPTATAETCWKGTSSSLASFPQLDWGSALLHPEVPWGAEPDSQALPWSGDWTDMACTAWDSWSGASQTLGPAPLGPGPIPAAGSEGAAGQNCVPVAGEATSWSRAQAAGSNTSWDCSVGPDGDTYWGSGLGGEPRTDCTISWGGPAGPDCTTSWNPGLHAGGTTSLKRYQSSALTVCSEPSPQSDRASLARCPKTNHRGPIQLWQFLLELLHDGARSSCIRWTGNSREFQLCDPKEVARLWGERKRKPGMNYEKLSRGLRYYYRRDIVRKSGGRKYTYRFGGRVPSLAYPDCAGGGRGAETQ
# In short: as §1
# ELF3 = molecular target: T5, ELF3 (Homo sapiens, UniProt P78545 1-371); conditions: protein: recombinant; tags: N-terminal GST; dsDNA, one strand shown
# T5 sequence: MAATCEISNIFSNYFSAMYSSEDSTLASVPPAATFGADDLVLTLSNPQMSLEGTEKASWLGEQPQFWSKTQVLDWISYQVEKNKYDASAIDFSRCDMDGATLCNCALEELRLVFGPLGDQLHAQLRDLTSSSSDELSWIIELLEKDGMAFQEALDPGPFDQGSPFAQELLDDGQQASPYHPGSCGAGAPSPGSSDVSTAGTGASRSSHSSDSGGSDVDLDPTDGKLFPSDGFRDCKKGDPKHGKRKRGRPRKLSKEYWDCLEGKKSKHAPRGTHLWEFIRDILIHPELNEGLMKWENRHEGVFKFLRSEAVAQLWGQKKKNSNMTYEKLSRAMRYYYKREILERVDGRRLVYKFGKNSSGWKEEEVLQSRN
# In short: as §1
# CRX = CRX (Homo sapiens, UniProt O43186 1-299); conditions: protein: recombinant; tags: N-terminal GST; dsDNA, one strand shown
# Chain of CRX (O43186 whole entry): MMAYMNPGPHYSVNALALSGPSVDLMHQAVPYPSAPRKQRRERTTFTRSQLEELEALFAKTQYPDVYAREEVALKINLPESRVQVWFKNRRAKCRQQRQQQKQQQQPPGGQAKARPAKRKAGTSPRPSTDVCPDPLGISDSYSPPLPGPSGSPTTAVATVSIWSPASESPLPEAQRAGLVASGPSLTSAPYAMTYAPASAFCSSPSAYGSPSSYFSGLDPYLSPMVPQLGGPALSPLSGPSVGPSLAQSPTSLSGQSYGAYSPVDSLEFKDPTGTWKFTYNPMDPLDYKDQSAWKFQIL
# In short: as §1
# ETV1 = ETV1 (Homo sapiens, UniProt P50549 1-477); conditions: protein: recombinant; tags: N-terminal GST; dsDNA, one strand shown
# Chain of ETV1 (P50549 whole entry): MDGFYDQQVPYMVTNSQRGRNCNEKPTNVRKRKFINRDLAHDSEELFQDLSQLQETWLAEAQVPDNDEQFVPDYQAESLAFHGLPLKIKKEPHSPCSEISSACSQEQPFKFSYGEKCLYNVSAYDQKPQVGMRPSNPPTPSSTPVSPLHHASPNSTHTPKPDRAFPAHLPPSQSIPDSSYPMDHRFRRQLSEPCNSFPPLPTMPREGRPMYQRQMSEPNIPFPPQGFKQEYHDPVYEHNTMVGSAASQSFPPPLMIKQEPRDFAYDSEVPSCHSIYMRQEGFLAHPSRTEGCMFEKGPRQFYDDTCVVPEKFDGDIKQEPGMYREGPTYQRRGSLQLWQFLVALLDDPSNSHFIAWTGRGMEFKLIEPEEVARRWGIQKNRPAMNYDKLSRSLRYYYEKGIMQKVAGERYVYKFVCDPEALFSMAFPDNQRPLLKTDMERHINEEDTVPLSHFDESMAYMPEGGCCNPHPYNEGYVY
# In short: as §1
# ERF = molecular target: T6, ERF (Homo sapiens, UniProt P50548 1-548); conditions: protein: recombinant; tags: N-terminal GST; dsDNA, one strand shown
# T6 sequence: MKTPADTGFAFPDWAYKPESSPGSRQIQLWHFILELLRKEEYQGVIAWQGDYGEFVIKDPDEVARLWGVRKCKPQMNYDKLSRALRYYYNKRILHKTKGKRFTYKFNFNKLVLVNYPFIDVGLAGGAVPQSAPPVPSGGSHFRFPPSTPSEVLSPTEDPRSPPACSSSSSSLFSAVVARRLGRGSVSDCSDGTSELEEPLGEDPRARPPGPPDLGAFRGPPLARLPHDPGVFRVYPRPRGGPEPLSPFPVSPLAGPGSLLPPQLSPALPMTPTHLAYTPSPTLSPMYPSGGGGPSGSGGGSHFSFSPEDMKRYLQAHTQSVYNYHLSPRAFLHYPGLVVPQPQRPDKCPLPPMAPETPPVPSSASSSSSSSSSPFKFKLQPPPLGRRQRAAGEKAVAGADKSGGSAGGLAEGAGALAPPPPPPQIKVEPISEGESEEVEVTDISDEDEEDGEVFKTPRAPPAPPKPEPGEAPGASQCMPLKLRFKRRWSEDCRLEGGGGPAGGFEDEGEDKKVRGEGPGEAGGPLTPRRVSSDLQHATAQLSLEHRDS
# In short: as §1
# ETV3L = molecular target: T7, ETV3L (Homo sapiens, UniProt Q6ZN32 1-361); conditions: protein: recombinant; tags: N-terminal GST; dsDNA, one strand shown
# T7 sequence: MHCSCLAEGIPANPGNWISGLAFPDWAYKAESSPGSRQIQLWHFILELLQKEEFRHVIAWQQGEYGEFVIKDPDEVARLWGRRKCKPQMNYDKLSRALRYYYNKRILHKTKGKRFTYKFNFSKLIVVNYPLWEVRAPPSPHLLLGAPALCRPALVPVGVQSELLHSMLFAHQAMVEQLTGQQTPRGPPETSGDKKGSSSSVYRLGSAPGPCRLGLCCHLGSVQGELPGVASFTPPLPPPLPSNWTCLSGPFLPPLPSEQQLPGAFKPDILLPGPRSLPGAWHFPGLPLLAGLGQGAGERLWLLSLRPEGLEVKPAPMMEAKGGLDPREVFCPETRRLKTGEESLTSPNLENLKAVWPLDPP
# In short: as §1
# ETS2 = molecular target: T8, ETS2 (Homo sapiens, UniProt P15036 1-469); conditions: protein: recombinant; tags: N-terminal GST; dsDNA, one strand shown
# T8 sequence: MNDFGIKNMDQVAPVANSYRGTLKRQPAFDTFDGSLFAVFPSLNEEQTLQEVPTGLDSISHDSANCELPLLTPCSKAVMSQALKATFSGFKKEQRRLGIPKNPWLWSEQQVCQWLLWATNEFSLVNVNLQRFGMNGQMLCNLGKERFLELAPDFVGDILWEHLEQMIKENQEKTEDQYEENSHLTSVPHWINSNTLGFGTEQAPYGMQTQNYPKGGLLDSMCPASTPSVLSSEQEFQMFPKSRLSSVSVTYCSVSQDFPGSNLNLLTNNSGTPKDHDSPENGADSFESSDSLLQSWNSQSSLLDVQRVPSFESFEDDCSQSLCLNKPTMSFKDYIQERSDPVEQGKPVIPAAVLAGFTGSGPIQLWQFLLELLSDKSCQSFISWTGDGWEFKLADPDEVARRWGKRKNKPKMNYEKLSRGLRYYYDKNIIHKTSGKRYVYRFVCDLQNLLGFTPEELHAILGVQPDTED
# In short: as §1
# SPDEF = molecular target: T9, SPDEF (Homo sapiens, UniProt O95238 1-335); conditions: protein: recombinant; tags: N-terminal GST; dsDNA, one strand shown
# T9 sequence: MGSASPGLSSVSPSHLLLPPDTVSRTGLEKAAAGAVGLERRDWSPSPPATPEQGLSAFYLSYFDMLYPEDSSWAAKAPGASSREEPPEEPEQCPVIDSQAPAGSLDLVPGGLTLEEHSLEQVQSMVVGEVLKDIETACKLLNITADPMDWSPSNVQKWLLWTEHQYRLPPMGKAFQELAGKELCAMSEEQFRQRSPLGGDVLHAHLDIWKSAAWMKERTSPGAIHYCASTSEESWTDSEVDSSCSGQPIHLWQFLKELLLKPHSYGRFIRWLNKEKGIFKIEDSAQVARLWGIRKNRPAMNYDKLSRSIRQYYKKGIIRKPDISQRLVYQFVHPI
# In short: as §1
# ETV7 = molecular target: T10, ETV7 (Homo sapiens, UniProt Q9Y603 1-341); conditions: protein: recombinant; tags: N-terminal GST; dsDNA, one strand shown
# T10 sequence: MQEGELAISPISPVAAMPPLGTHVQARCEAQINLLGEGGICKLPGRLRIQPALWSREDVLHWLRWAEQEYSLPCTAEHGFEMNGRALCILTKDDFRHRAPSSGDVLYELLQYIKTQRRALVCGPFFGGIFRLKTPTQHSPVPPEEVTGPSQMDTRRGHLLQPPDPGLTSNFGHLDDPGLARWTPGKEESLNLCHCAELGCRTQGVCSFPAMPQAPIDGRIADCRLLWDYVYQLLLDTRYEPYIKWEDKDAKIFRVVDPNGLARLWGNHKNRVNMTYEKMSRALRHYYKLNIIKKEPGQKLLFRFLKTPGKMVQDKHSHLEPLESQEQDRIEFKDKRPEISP
# In short: as §1
# ELF5 = molecular target: T11, ELF5 (Homo sapiens, UniProt Q9UKW6-2 1-255); conditions: protein: recombinant; tags: N-terminal GST; dsDNA, one strand shown
# T11 sequence: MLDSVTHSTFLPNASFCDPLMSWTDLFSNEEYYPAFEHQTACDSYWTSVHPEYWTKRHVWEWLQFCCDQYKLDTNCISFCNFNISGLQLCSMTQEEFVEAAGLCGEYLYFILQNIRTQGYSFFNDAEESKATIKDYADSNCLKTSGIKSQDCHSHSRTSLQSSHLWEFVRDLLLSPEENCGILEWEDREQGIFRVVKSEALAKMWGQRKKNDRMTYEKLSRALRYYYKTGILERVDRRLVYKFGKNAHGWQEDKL
# In short: as §1
# ETV3 = molecular target: T12, ETV3 (Homo sapiens, UniProt P41162-2 1-143); conditions: protein: recombinant; tags: N-terminal GST; dsDNA, one strand shown
# T12 sequence: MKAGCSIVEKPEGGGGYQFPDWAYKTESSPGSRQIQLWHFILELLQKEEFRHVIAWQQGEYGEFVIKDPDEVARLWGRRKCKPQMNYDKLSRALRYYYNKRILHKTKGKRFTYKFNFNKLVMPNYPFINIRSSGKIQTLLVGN
# In short: as §1
# ETV6 = ETV6 (Homo sapiens, UniProt P41212 1-452); conditions: protein: recombinant; tags: N-terminal GST; dsDNA, one strand shown
# Chain of ETV6 (P41212 whole entry): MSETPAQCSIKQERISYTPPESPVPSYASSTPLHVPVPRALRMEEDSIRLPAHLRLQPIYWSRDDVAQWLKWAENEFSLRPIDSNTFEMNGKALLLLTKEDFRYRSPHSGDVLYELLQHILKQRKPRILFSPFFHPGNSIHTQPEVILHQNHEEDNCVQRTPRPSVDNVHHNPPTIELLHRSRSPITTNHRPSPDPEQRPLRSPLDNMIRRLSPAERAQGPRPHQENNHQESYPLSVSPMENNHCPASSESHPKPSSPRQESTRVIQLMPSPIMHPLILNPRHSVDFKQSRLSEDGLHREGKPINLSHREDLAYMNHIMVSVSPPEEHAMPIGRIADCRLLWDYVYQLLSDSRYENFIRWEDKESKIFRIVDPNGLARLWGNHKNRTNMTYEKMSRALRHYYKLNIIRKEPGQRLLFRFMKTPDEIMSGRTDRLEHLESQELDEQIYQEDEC
# In short: as §1
sequence,measurement,setting,value
AAACTA,binding signal,FEV,"1.29 fold enrichment (6-mer frequency, TF over GST control)"
same,binding signal,ETV5,"1.3 fold enrichment (6-mer frequency, TF over GST control)"
same,binding signal,HSF1,"1.31 fold enrichment (6-mer frequency, TF over GST control)"
same,binding signal,SPIC,"1.18 fold enrichment (6-mer frequency, TF over GST control)"
same,binding signal,ELF4,"1.33 fold enrichment (6-mer frequency, TF over GST control)"
same,binding signal,ELK4,"1.22 fold enrichment (6-mer frequency, TF over GST control)"
same,binding signal,ETV2,"1.29 fold enrichment (6-mer frequency, TF over GST control)"
same,binding signal,ELF3,"1.09 fold enrichment (6-mer frequency, TF over GST control)"
same,binding signal,CRX,"1.35 fold enrichment (6-mer frequency, TF over GST control)"
same,binding signal,ETV1,"1.36 fold enrichment (6-mer frequency, TF over GST control)"
same,binding signal,ERF,"1.29 fold enrichment (6-mer frequency, TF over GST control)"
same,binding signal,ETV3L,"1.27 fold enrichment (6-mer frequency, TF over GST control)"
same,binding signal,ETS2,"1.35 fold enrichment (6-mer frequency, TF over GST control)"
same,binding signal,SPDEF,"1.29 fold enrichment (6-mer frequency, TF over GST control)"
same,binding signal,ETV7,"1.31 fold enrichment (6-mer frequency, TF over GST control)"
same,binding signal,ELF5,"1.32 fold enrichment (6-mer frequency, TF over GST control)"
same,binding signal,ETV3,"1.24 fold enrichment (6-mer frequency, TF over GST control)"
same,binding signal,ETV6,"1.25 fold enrichment (6-mer frequency, TF over GST control)"
